Screens: PubChem BioAssay, Broad Institute
aSyn UTR act: Activators working through SNCA 5'UTR binding (MLPCN); alpha-synuclein 5'UTR reporter, activators screen; activity score, % (tested at 7.5 µM), hits read low; 300,000 compounds, 7.1% hits; in the data active means activity score below about -60%
* = called active by the depositor. These entries were drawn from the full list.

`CN(CCOC(=O)CN1C(=O)c2ccccc2C1=O)C1=NS(=O)(=O)c2ccccc21` gave aSyn UTR act -89*.
Screening COc1ccc2[nH]c(N=Nc3ccccc3C)c(O)c2c1 returned aSyn UTR act -207*.
For CCc1ccc(CCC(=O)Nc2ccc(Cl)cc2)o1 the results were aSyn UTR act -67*.
`Cc1ccc(NC(=O)c2ccc(F)cc2F)cc1` gave aSyn UTR act -195*.
For CCCOc1ccc(-c2nc(-c3ccc(N)cc3)cs2)cc1 the results were aSyn UTR act -123*.
For Fc1cccc(CSc2nc3ccncc3[nH]2)c1 the results were aSyn UTR act -80*.
CN(c1cccc(NC(=O)c2ccc(C(C)(C)C)cc2)c1)S(C)(=O)=O was read as aSyn UTR act -174*.
Screening O=C(CSc1ncn[nH]1)Nc1ccc2c(c1)OCCO2 returned aSyn UTR act -62*.
`CCCS(=O)(=O)c1nc(S(=O)(=O)c2ccc(Cl)cc2)c(N2CCC(O)CC2)s1` gave aSyn UTR act -95*.
Cc1ccc(C(=O)O/N=C/c2c(N3CCOCC3)n(C)c3ccccc23)cc1 was read as aSyn UTR act 77.
Cc1ccc(/C(N)=N/OC(=O)CCc2ccccc2)cc1 was read as aSyn UTR act -129*.
Screening COc1ccccc1C(=O)Nc1nnc(C)s1 returned aSyn UTR act -211*.
`COc1ccc(/C(N)=N/OC(=O)c2cccc([N+](=O)[O-])c2)cc1` gave aSyn UTR act -129*.
Screening Cc1ccsc1/C=N\NC(=O)c1ccc2c(c1)OCO2 returned aSyn UTR act -97*.
For COC(=O)c1sccc1NC(=O)c1ccc(C(C)C)cc1 the results were aSyn UTR act -87*.
O=C(Nc1ccccc1Br)c1ccc2nccnc2c1 was read as aSyn UTR act -113*.
For Cc1onc(-c2ccccc2)c1C(=O)OCCOc1cccc(Cl)c1 the results were aSyn UTR act -70*.
`Cc1ccc(-c2nn(CC(=O)NCc3cc(-c4nn(C)c(=O)c5ccccc45)ccc3C)c(=O)c3ccccc23)cc1` gave aSyn UTR act 114.
Screening CCOC(=O)c1ccc(-c2ccc3c(c2)CCC3)nc1C returned aSyn UTR act -99*.
Screening COc1cccc(OCc2cc(C(=O)N(C)Cc3nc(C)cs3)no2)c1 returned aSyn UTR act -112*.
`Cc1cc(C(=O)CSc2cccc[n+]2[O-])c(C)n1-c1ccc(Br)cc1` gave aSyn UTR act -150*.
`Cc1c(C(=O)Nc2nonc2-c2ccc(F)cc2)oc2ccc(F)cc12` gave aSyn UTR act 54.
For NC(=O)c1ccccc1N/C=C/C(=O)c1ccco1 the results were aSyn UTR act -97*.
Screening CCC(=O)N1CCN(c2ccc(NC(=O)c3ccco3)cc2)CC1 returned aSyn UTR act -94*.
`CN(C)c1ccc(/C=N/NC(=S)NCc2ccco2)cc1` gave aSyn UTR act -127*.
For O=C(N/N=C/C=C\c1ccccc1[N+](=O)[O-])c1cc(-c2ccc3ccccc3c2)n[nH]1 the results were aSyn UTR act -88*.
O=C(Nc1ccc(N2CCCC2)c(Cl)c1)c1ccco1 was read as aSyn UTR act -113*.
CNC(=O)c1ccsc1NC(=O)c1ccc2c(c1)CCCC2 was read as aSyn UTR act -214*.
For Nc1c(-c2ccccc2)cnn1-c1ccccc1 the results were aSyn UTR act -110*.
Screening Cc1ccc(-c2nsc3c(N4CCC(C(N)=O)CC4)ncnc23)cc1 returned aSyn UTR act -99*.
For CC1CCN(CCNC(=O)c2ccc3c(=O)n(Cc4ccc(Cl)cc4)c(=S)[nH]c3c2)CC1 the results were aSyn UTR act 98.
Screening O=C(Nc1ccon1)c1ccc2c(c1)OCO2 returned aSyn UTR act -76*.
Nc1ccc2nc(-c3ccccc3)cnc2c1 was read as aSyn UTR act -76*.
For Cc1cc(-c2n[nH]c(=S)n2/N=C/C(Cl)=C/c2ccccc2)n[nH]1 the results were aSyn UTR act -164*.
`CC(C)(CO)NC(=O)c1ccc2nc(Cc3cccc(Cl)c3)oc2c1` gave aSyn UTR act -102*.
COc1ccc(/C=C/C(=O)Nc2ccccc2C(=O)N2CCCC2)cc1 was read as aSyn UTR act -86*.
Cc1nc(C#N)c(N/N=C/c2c(F)cccc2Cl)o1 was read as aSyn UTR act -62*.
O=C(COC(=O)[C@@H]1CCCN1S(=O)(=O)c1ccc(Cl)cc1)NCC(F)(F)F was read as aSyn UTR act 31.
`COc1cc(NC(C)=O)ccc1NC(=O)c1cc2ccccc2o1` gave aSyn UTR act -83*.
Screening COc1ccc2c(c1OC)c(=O)n1c3ccc(OC(C)C(=O)NCCN4CCOCC4)cc3c3ccnc2c31 (stereo unspecified) returned aSyn UTR act -65*.
Screening Cc1cc(C(=O)N/N=C/c2ccc3c(c2)OCO3)c(C)o1 returned aSyn UTR act -105*.
For Fc1cccc(NCCc2c[nH]c3ccccc23)n1 the results were aSyn UTR act -101*.
Cc1cc(C)nc(NC(=O)/C=C/c2ccccc2Cl)c1 was read as aSyn UTR act -185*.
Screening Cc1ccc(Nc2nc(CSc3n[nH]c(N)n3)cs2)cc1 returned aSyn UTR act -108*.
Screening Cc1occc1C(=O)Nc1ccc2ccccc2c1 returned aSyn UTR act -128*.
